Screening data as filed in PubChem BioAssay.
This is a sample that favours compounds with a hit; in the whole collection about 0.77% have one here.
NS1 function inh = qHTS Assay for Inhibitors of Influenza NS1 Protein Function. Potency, µM (top dose mostly 46.1 µM), for inactives: at the highest dose activity, positive = more growth. 0.4% of 270,000 active. AID 2326, 2010; further: potency means the concentration at half of the fitted maximal effect; actives are rising curves; nearly all actives have a fitted effect of over 50% in size
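S. cerevisiae expressing influenza A NS1, grown in glucose, washed, then diluted 1:100 into pH 6.0 -URA galactose medium with 23 nl compound. Growth recovery read as OD600; NS1-free strain serves as control.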
LmPK inhibitor = qHTS Assay for Inhibitors of Leishmania Mexicana Pyruvate Kinase (LmPK); purified LmPK, Kinase-Glo ATP luminescence, 1 h; Potency, µM (titrated, usually from 57.5 µM), without a hit: at the highest dose activity change, negative = inhibition, most hits filed as inhibitors; 0.37% of 290,000 active; AID 1721, 2009; active means well fitted curve in the direction sought with a large enough effect; inconclusive means small, poorly fitted or top-dose-only effect, or another doubt; inactive means no such curve, though single readings can be large; an effect the other way counts as inactive or inconclusive; further: potency means the concentration at half of the fitted maximal effect; on the % scale 0 is the no-effect control and ±100 the full control effect
Target sequence (Q27686 whole entry, looked up): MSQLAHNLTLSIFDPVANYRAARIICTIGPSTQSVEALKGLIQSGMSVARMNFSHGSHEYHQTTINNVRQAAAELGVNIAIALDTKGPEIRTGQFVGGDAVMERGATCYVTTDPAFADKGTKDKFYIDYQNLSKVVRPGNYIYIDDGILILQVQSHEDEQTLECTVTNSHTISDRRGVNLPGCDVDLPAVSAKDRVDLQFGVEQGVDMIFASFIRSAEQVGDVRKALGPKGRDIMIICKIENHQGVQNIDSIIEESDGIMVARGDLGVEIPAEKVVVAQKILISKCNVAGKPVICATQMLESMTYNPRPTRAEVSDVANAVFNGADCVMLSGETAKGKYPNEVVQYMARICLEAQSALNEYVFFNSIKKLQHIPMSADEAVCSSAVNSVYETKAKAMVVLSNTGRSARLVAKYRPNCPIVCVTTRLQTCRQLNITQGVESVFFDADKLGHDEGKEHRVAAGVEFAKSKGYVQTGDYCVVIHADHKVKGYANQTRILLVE
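Kinase-Glo luminescence read after 1 h RT reaction of 0.1 nM LmPK with 0.5 mM PEP and 0.1 mM ADP. Activity scaled between uninhibited and enzyme-free controls.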
Tb PYK inh = qHTS of Trypanosoma Brucei Inhibitors | pyruvate kinase (Trypanosoma brucei), Q57TT1 | TbPYK enzyme, Kinase-Glo Plus ATP luminescence, 45 min | Potency, µM (series often up to 76.8 µM), for the others: at the top dose activity, negative = inhibition, hits mostly inhibitors | 0.12% of 410,000 active; active means well fitted curve in the direction sought with a large enough effect; inconclusive means small, poorly fitted or top-dose-only effect, or another doubt; inactive means no such curve, though single readings can be large; an effect the other way counts as inactive or inconclusive; further: potency means the concentration at half of the fitted maximal effect; on the % scale 0 is the no-effect control and ±100 the full control effect; nearly all actives have a fitted effect of over 50% in size
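Quantitative HTS: titrated library compounds versus trypanosomal pyruvate kinase in TEA buffer (pH 7.2) containing KCl, MgCl2, BSA and Tween-20. Reactions were initiated with ADP, 130 uM final. Kinase-Glo Plus luminescence was read after 45 min at RT.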
RE007 growth inh = qHTS Assay for Inhibitors of the HIV-1 protein Vpr; 0.21% of 360,000 active; AID 651644, 2012; Potency, µM (series often up to 92.2 µM), inactives show at the top dose activity change, negative = less growth, hits mostly inhibitors; S. pombe RE007 Vpr strain, BacTiter-Glo ATP luminescence, 24 h; active means well fitted falling curve with a large enough effect; inconclusive means small, poorly fitted or top-dose-only effect; inactive means no such curve, though single readings can be large or run the other way; further: potency means the concentration at half of the fitted maximal effect; on the % scale 0 is the no-effect control and ±100 the full control effect; nearly all actives have a fitted effect of over 50% in size
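Fission yeast RE007 carrying one integrated HIV-1 vpr copy, seeded at OD 0.01 in PMG+AL medium with 23 nL pinned compound. Grown 24 h at 30 degrees; viability read by BacTiter-Glo luminescence after 5 min.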
NS1 inh valid = Assay for Inhibitors of Influenza NS1 Protein Function: Hit Validation; influenza NS1 function cell assay, 15-point titration; shares compounds with NS1 function inh; activity change, negative = inhibition, % at 32.9 µM; 1,400 tested, under 10 active; further: 0% is about no effect
An asterisk follows results filed as active; [ ] = another dose, or the depositor's remark. Unless noted, the call rests on the fitted dose curve.

`O=C1Nc2ccccc2CN2C(=O)c3cc(Cl)ccc3NC(=O)C12` (stereo unspecified) gave Tb PYK inh -0.1% and RE007 growth inh 1.7%.
`CN(C)S(=O)(=O)c1cc(NC(=O)CSc2cccc[n+]2[O-])ccc1Cl` gave Tb PYK inh -2.5% and RE007 growth inh -5.8%.
COc1ccc(Cn2c(CCC(=O)Nc3cc(OC)c(OC)c(OC)c3)nc3cccnc32)cc1 was read as Tb PYK inh -4.6%.
`COC(=O)C[C@H]1c2ccccc2C2=C(C[C@@H](C)[C@H]3C(=O)NC(=O)[C@@H]23)N1C(=O)OC` gave LmPK inhibitor 1.9%[11.5 µM].
`COc1ccc(N(C)S(=O)(=O)c2cccc(C(=O)N3CCN(S(=O)(=O)c4ccc(C)cc4)CC3)c2)cc1` gave NS1 function inh 11.2µM*, LmPK inhibitor -0.5%, Tb PYK inh 3.4%, RE007 growth inh 11.3% and NS1 inh valid 3.8.
For COc1ccc(NS(=O)(=O)c2ccc3nc(COc4cccc5ccccc45)[nH]c3c2)cc1 the results were NS1 function inh 22.4µM*, LmPK inhibitor 2.2%, Tb PYK inh -17.2%, RE007 growth inh -24.2% and NS1 inh valid 8.0.
For Cc1cc(C(=O)COc2cccnc2[N+](=O)[O-])c(C)n1-c1ccccc1F the results were NS1 function inh inconclusive, LmPK inhibitor 6.2%, Tb PYK inh -10.6%, RE007 growth inh 2.3% and NS1 inh valid -8.5.
Screening COc1cc2c(cc1OC)C1O[C@](CCCCN3C(=O)c4ccccc4C3=O)(C2)OC2=C1C(=O)c1ccccc1C2=O returned NS1 function inh 24.3% and LmPK inhibitor -8.0%[11.5 µM].
`COc1ccc(N2C(=O)/C(=C/c3cccs3)C(=O)NC2=S)cc1` gave NS1 function inh 6.7%, LmPK inhibitor 14.8%, Tb PYK inh inconclusive and RE007 growth inh 23.8%.
Screening Cc1ccc(NC(=O)c2cc(NC(=O)C3CC=CCC3C(=O)O)ccc2N2CCOCC2)cc1 (stereo unspecified) returned NS1 function inh 7.94µM*, LmPK inhibitor 0.4%, Tb PYK inh 4.2%, RE007 growth inh -28.5% and NS1 inh valid 22.6.
`COc1ccc(-c2cn3cccnc3n2)cc1NC(=O)Nc1cc(C)ccc1C` gave Tb PYK inh 4.0%.
Screening Cc1ccc(-c2csc(NC(=O)C3=COCCO3)n2)cc1 returned NS1 function inh -8.4%, LmPK inhibitor -1.5%, Tb PYK inh -12.4% and RE007 growth inh inconclusive.
Screening O=C(CCCC(=O)c1ccc(F)cc1)c1ccc(F)cc1 returned NS1 function inh -6.1%, LmPK inhibitor -4.4%, Tb PYK inh -6.3% and RE007 growth inh -6.4%.
For CCCCOc1cccc(C(=O)Nc2ccc(S(=O)(=O)Nc3nnc(CC)s3)cc2)c1 the results were NS1 function inh 8.91µM*, LmPK inhibitor -0.5%, Tb PYK inh -12.7%, RE007 growth inh -2.0% and NS1 inh valid 11.5.
C[C@H]1c2cccc(O)c2C(O)=C2C(=O)[C@]3(O)C(O)=C(C(N)=O)C(=O)C(N(C)C)[C@@H]3[C@@H](O)C21 (stereo partly specified) was read as NS1 function inh 7.08µM* and NS1 inh valid -10.7.
CCOc1ccc(C(=O)CCC(=O)NN2CCCCC2)cc1 was read as Tb PYK inh 1.2% and RE007 growth inh -11.7%.
Screening COCCCNC(=O)CN(c1cc(C(F)(F)F)ccc1Cl)S(C)(=O)=O returned NS1 function inh 9.2%, LmPK inhibitor -4.3%, Tb PYK inh -4.5% and RE007 growth inh 1.9%.
Screening CCC(C(=O)Nc1ccc(C(=O)O)cc1NC(=O)C(CC)c1ccccc1)c1ccccc1 (stereo unspecified) returned NS1 function inh 11.2µM*, LmPK inhibitor 2.0%, Tb PYK inh 0.2%, RE007 growth inh 8.5% and NS1 inh valid 6.1.
For O=C(N/N=C/c1ccc(Cl)c([N+](=O)[O-])c1)c1ccc2nc[nH]c2c1 the results were NS1 function inh 0.9%, LmPK inhibitor 3.3%, Tb PYK inh -0.8% and RE007 growth inh -5.2%.
`CC1CCN(c2cc3c(cc2F)c(=O)c(S(=O)(=O)c2cccc(Cl)c2)cn3Cc2ccccc2)CC1` gave Tb PYK inh -9.3%.
